Source: PubChem
FMDV Renilla: Primary qHTS Assay for Foot and Mouth Disease Virus Antivirals against NCGC Sytravon and CBC Compound Libraries: Renilla Luciferase Signal; FMDV replicon cells, Renilla luciferase signal; Potency, µM (titrated, usually from 57.5 µM), for the others: at the top dose activity change, negative = inhibition, most hits filed as inhibitors; hit rate 0.32% among 120,000; note: nearly all actives have a fitted effect of over 55% in size
FMDV antiviral: Primary qHTS Assay for Foot and Mouth Disease Virus Antivirals against NCGC Sytravon and CBC Compound Libraries: Firefly Luciferase Signal | FMDV antiviral cell assay, firefly luciferase signal | Potency, µM (doses to about 57.5 µM), for inactives: at the top dose activity change, negative = inhibition, hits mostly inhibitors | hit rate 0.23% among 120,000 | AID 1745856, 2022; note: nearly all actives have a fitted effect of over 60% in size
* marks the source's active call; other numbers are inactive results; ? = inconclusive; ! = not confirmed by another sample; [ ] = another dose, or the depositor's remark. The list is not random: actives were taken first. Their share in the collection is about 0.51%. Calls come from the whole dose curve. % is set by controls: 0 for no effect and ±100 for the full control effect; potency is the fitted concentration of half-maximal effect.

SMILES	FMDV Renilla	FMDV antiviral
O=C(C1CCC(CNS(=O)(=O)c2cccs2)CC1)N1CCN(c2ccc(Cl)cc2)CC1 (stereo not drawn)	4.47µM*	?
COc1ccccc1OCCn1cc(C(=O)C2CC2)c2ccccc21	-12.3%	3.1%
CC(C)CC(NC(=O)COc1cccc2ccccc12)C(=O)O (stereo not drawn)	9.0%	0.0%
COc1ccc2c(c1)c(C(C)=O)c(C)n2CCc1ccc(OC)c(OC)c1	-6.2%	-2.6%
COc1cc(OC)c(NC(=O)NCc2ccc3c(c2)CCN3C(C)=O)cc1Cl	-3.6%	-8.6%
CS(=O)(=O)c1ccc2nc(NC(=O)CS(=O)(=O)c3ccc(Cl)cc3)sc2c1	-8.4%	0.0%
O=C1CCCc2c(O)cccc21	-7.0%	22.0%[11.5 µM]
c1ccc(Nc2nc(NCc3ccco3)c3ccccc3n2)cc1	?	-7.0%
Cc1nc(-c2ccc(C)c(N3CCN(C(=O)Nc4cccc(Cl)c4C)CC3)c2)no1	?	25.1µM*
O=C(Nc1cccc(Cl)c1)c1nc2ccccc2nc1N1CCCC1	3.2%	-3.8%
O=C(NCC(c1ccccc1)c1ccccc1)c1nn(-c2ccccc2Cl)nc1CO	28.2µM*!	?
CS(=O)(=O)N1CCCc2cc(C(=O)c3cc4ccccc4o3)ccc21	?	-17.3%
Cn1c(=O)c2c(nc(NCCO)n2Cc2ccc(Cl)cc2)n(C)c1=O	?	12.6µM*
O=[N+]([O-])c1ccc(N/N=C/c2c[nH]c3ccccc23)c(S(=O)(=O)Nc2ccc(Cl)cc2)c1	-92.9%	25.1µM*
O=C(Cn1c(=O)oc2cc(S(=O)(=O)N3CCCCCC3)ccc21)NCc1ccccc1Cl	?	28.2µM*
CCCCOc1ccc(C(=O)NCCc2csc(-c3ccc(OC)cc3)n2)cc1	11.2µM*	12.6µM*
Cn1c(=O)c2c(nc(NCCc3ccc(F)cc3)n2Cc2ccc(F)cc2)n(C)c1=O	-9.2%	-0.8%
CCN1CCN(CCOc2ccc3c(=O)c(-c4ccc(Br)cc4)coc3c2)CC1	?	36.6%
CC(C)CNC(=O)CSc1nnc(COc2ccc(Cl)cc2)n1C	-3.2%	8.3%
Cc1nc(-c2cccs2)c(CCC(=O)N2CCN(c3ccc(F)cc3)CC2)s1	11.5%	2.9%
CCOC(=O)CCc1c(C)c2ccc(OCC(=O)C(C)(C)C)c(C)c2oc1=O	17.8%	2.82µM*
Cc1cc(C(C#N)c2ccc(Cl)cc2)c(Cl)cc1NC(=O)CCc1ccccc1 (stereo not drawn)	1.8%	0.9%
O=C(Nc1ccc2ccccc2c1)C1=C(c2ccccc2)S(=O)(=O)CCO1	0.0%	-15.9%
COC(=O)C1(NC(=O)COc2ccc(Cl)cc2Cl)CCCCC1	8.91µM*	8.91µM*
CC(NC(=O)c1ccccc1NC(=O)c1nn(C)c(=O)c2ccccc12)c1ccccc1 (stereo not drawn)	4.47µM*	3.55µM*
SMILES	FMDV Renilla	FMDV antiviral
O=C(c1cc2cc(Br)ccc2oc1=O)N1CCCCCC1	6.8%	15.6%
N#CCOc1ccc(COc2cccc(C#N)c2)cc1	7.7%	111.1%
CN(Cc1ccsc1)C(=O)CSc1nnc(COc2ccc(Cl)cc2)n1C	9.2%	6.6%
O=C(Nc1ccc(F)c(Cl)c1)c1ccc(-c2ccccc2)cc1	10.5%	118.2%
C=CCNc1nc2c(c(=O)n(C)c(=O)n2C)n1Cc1ccc(Cl)cc1	12.6µM*	14.1µM*
COc1cccc(CNC(=O)Cn2ccc3cc(S(=O)(=O)N4CCCC4)ccc32)c1OC	18.0%	-15.7%
C/C(=N\NC(=O)C1CC1c1ccccc1)c1ccc(C2CCCCC2)cc1 (stereo not drawn)	7.2%	-5.0%
Cc1cc(C(=O)Cn2cnc3c2c(=O)n(C)c(=O)n3C)c(C)n1C	41.8%	0.0%
Cc1ccc(C(=O)Nc2nc(-c3nnn(-c4cccc(Cl)c4C)c3C)ns2)cc1C	5.01µM*	3.55µM*
COc1cc(OC)cc(C(=O)N(CC#N)C2CC2)c1	15.2%	0.0%
COc1ccc2c(c1)c(C(C)=O)c(C)n2CCc1ccccc1	11.2µM*	?
COc1ccc2cc(/C=C(/C#N)c3nc4ccccc4[nH]3)ccc2c1	10µM*	225.2%
Cc1ccc(S(=O)(=O)CCC(=O)N2CCN(c3nc4c(C)c(Cl)ccc4s3)CC2)cc1	-11.0%	-0.5%
CC1(C)C(=O)N(CC(=O)NC2CCCc3ccccc32)c2ccccc21 (stereo not drawn)	11.1%	-1.3%
CCC1CCCCN1S(=O)(=O)c1ccc(NC(=O)c2snnc2C)cc1 (stereo not drawn)	?	17.8µM*
COC(=O)c1ccccc1OS(=O)(=O)c1ccc2c(c1)CCCC2	-8.2%[1.06 µM]	-26.8%
COc1ccccc1CCNC(=O)Cn1ccc2cc(S(=O)(=O)N3CCCCC3)ccc21	28.2µM*	-18.1%
CCN(C(=O)c1cc2c(s1)-c1ccccc1SC2)c1cc(C)ccc1C	12.8%	-17.8%
COc1ccc(-c2c(C(F)(F)F)oc3cc(OS(C)(=O)=O)ccc3c2=O)cc1OC	?	3.55µM*
COC(=O)CNC(=O)c1ccc(CN)cc1	-13.8%	-9.4%
Cc1ccccc1C(=O)NC12CC3CC(CC(C3)C1)C2	37.3%	21.0%
O=C(NCC(c1ccco1)N1CCOCC1)c1cc(=O)c2cc(Cl)ccc2o1 (stereo not drawn)	14.0%	12.9%
Cc1cc(C)cc(-n2ccnc2SCC(=O)Nc2ccccc2F)c1	20µM*	?
Nc1nccnc1C(=O)NCCNc1cnccn1	?	1.4%
Cc1nc2cc(-c3cccc(F)c3)nn2c(C)c1CCC(=O)N1CCN(c2ccc(F)cc2)CC1	-5.2%	?
SMILES	FMDV Renilla	FMDV antiviral
Cc1ccc2c(CN3CCN(C(=O)c4cccc(F)c4)CC3)cc(=O)oc2c1	1.5%	16.8%
CCOc1ccc(CN2CCN(Cc3ccc4c(c3)c3ccccc3n4CC)CC2)cc1	?	22.2%
Brc1ccc(OCc2ccccc2)c(CNCC2CCNCC2)c1	-26.0%	-24.6%
CC(=O)c1cccc(NC(=O)CSc2ncc(-c3ccc(F)cc3)o2)c1	-0.8%	0.0%
CC(=O)C1=C(C)Oc2ncn3nc(COc4cccc(C)c4C)nc3c2C1c1ccco1 (stereo not drawn)	-6.7%	-7.1%
N#Cc1ccc(NCCNC(=O)C2CCCCC2)nc1	31.6µM*	?
O=C(Nc1ccc(Cl)cc1Cl)C1C2CC/C=C\CC/C=C/CCC21 (stereo not drawn)	2.2%	6.0%
Cc1c(Cc2ccccc2)c(=O)oc2c(C)c(OCC(=O)NCCCO)ccc12	-1.0%	-5.9%
CCCN1C(=O)c2[nH]nc(-c3c(C)cc(C)cc3O)c2C1c1ccc(OC)cc1 (stereo not drawn)	-8.5%	-14.9%
Cn1nc(CC(=O)NCc2ccccc2CN2CCOCC2)c2ccccc2c1=O	2.2%	9.8%
COC(=O)C1(NC(=O)COc2cc(Cl)ccc2Cl)CCCCCC1	5.01µM*	?
CC(C(=O)N(C)Cc1ccccc1)N(c1ccccc1)S(C)(=O)=O (stereo not drawn)	-1.5%	-6.4%
COc1cc(OC)c(NC(=O)CCc2c(C)nc3cc(-c4ccccc4OC)nn3c2C)cc1Cl	4.2%	-19.0%
CC(C)CNc1nc(-c2ccc(S(=O)(=O)N3CCCC3)cc2)cs1	22.4µM*	?
Cc1ccc(NC(=O)Cc2ccc(-n3c(C)nc4cccnc43)cc2)c(Cl)c1	10µM*	14.1µM*
CCSc1ccccc1C(=O)Nc1ccc(CC)cc1	18.8%	194.3%
